The values that follow come from PubChem BioAssay.

The test system of test [1] is PRMT1 (protein arginine N-methyltransferase 1). Nature of the test: small molecules binding arginine methyltransferase PRMT1 – biochemical, small-molecule microarray, 635 nm fluorescence, primary screen (AID 1088).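 Note: binding of Prmt1 protein to compounds spotted on small-molecule microarray slides.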 The note with it: higher = more signal.
The nature of test [2]: growth effects on S. cerevisiae YJM789 – YJM789 clinical isolate, OD600, 24 h, basal, primary screen (AID 1089).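 Note: growth of clinical yeast isolate S. cerevisiae YJM 789 seeded 1000 cells per well; test concentration not given here.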 Conditions: higher = more signal, called active from +8 up or from −8 down.
Test [3] in a line: S. pombe growth modifiers, basal conditions – strain 972, OD600, 24 h, no modulator, primary screen (AID 1090).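 Note: basal condition with compound alone and no growth modifier present; test concentration not given here.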 Conditions: S. pombe 972 growth, higher = more signal, called active from +8 up or from −8 down.
Test [4] can be described thus: budding yeast growth modifiers under rapamycin – strain BY4716, OD600, 96 h, primary screen (AID 1091). Note: test concentration not given here. The note with it: S. cerevisiae BY4716 + rapamycin, higher = more signal, called active from +8 up or from −8 down.
In test [5] the target is Torsin-1A-interacting protein 2 (Homo sapiens) (UniProt Q8NFQ8). Nature of the test: small molecules binding lysate-expressed LULL1 – cell lysate, human LULL1 lysate, 635/667 nm fluorescence, primary screen (AID 1092).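 Note: probe is lysate of COS7 cells overexpressing human LULL1; score merges per-feature 667 nm fluorescence with signal-to-noise.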 Conditions: small-molecule microarray, hLULL1 lysate binding, 635 nm fluorescence; higher = more signal.
Sequence of Torsin-1A-interacting protein 2 (Homo sapiens) (Q8NFQ8 whole entry, looked up): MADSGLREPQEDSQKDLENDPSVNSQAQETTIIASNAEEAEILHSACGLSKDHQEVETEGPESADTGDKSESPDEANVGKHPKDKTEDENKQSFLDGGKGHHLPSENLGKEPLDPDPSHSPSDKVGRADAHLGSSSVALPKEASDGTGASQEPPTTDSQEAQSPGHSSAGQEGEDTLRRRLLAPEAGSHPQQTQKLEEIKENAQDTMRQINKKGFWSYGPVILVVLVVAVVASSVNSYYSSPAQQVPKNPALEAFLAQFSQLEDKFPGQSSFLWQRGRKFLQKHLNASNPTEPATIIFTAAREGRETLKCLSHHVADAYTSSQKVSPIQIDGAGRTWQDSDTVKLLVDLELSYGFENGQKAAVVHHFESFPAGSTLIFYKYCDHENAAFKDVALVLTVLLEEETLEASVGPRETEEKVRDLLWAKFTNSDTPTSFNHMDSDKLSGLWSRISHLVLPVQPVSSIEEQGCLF
Test [6] is described as follows: optical density change of DRC41 E. coli – strain DRC41, OD650, 24 h, E. coli filamentation project, primary screen (AID 1093).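 Note: MC1000 strain lacking acrAB efflux and sulA so SOS filamentation is blocked; test concentration not given here.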 The note with it: E. coli DRC41 growth, higher = more signal, called active from +8 up or from −8 down.
Test [7] can be described thus: probe aLefty2 binding to arrayed compounds – biochemical, biotinylated probe, 635/667 nm fluorescence, primary screen (AID 1094).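 Note: score merges spot fluorescence near 667 nm with spot signal-to-noise ratio.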 The note with it: small-molecule microarray, higher = more signal.
Test [8] has as its system Noggin (protein binding on small-molecule microarray). Nature of the test: small molecules binding Noggin protein – biochemical, 635/667 nm fluorescence, primary screen (AID 1095).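 Note: score merges 667 nm feature fluorescence with signal to noise over triplicate slides.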 The note with it: 635 nm fluorescence, higher = more signal.
The target in test [9] is Neurogenic locus notch homolog protein 3 (Homo sapiens) (UniProt Q9UM47). The test can be described thus: small molecules binding NOTCH3 protein – biochemical, 635/667 nm fluorescence, primary screen (AID 1096). Conditions: small-molecule microarray, 635 nm fluorescence, higher = more signal.
Sequence of Neurogenic locus notch homolog protein 3 (Homo sapiens) (Q9UM47 whole entry, looked up): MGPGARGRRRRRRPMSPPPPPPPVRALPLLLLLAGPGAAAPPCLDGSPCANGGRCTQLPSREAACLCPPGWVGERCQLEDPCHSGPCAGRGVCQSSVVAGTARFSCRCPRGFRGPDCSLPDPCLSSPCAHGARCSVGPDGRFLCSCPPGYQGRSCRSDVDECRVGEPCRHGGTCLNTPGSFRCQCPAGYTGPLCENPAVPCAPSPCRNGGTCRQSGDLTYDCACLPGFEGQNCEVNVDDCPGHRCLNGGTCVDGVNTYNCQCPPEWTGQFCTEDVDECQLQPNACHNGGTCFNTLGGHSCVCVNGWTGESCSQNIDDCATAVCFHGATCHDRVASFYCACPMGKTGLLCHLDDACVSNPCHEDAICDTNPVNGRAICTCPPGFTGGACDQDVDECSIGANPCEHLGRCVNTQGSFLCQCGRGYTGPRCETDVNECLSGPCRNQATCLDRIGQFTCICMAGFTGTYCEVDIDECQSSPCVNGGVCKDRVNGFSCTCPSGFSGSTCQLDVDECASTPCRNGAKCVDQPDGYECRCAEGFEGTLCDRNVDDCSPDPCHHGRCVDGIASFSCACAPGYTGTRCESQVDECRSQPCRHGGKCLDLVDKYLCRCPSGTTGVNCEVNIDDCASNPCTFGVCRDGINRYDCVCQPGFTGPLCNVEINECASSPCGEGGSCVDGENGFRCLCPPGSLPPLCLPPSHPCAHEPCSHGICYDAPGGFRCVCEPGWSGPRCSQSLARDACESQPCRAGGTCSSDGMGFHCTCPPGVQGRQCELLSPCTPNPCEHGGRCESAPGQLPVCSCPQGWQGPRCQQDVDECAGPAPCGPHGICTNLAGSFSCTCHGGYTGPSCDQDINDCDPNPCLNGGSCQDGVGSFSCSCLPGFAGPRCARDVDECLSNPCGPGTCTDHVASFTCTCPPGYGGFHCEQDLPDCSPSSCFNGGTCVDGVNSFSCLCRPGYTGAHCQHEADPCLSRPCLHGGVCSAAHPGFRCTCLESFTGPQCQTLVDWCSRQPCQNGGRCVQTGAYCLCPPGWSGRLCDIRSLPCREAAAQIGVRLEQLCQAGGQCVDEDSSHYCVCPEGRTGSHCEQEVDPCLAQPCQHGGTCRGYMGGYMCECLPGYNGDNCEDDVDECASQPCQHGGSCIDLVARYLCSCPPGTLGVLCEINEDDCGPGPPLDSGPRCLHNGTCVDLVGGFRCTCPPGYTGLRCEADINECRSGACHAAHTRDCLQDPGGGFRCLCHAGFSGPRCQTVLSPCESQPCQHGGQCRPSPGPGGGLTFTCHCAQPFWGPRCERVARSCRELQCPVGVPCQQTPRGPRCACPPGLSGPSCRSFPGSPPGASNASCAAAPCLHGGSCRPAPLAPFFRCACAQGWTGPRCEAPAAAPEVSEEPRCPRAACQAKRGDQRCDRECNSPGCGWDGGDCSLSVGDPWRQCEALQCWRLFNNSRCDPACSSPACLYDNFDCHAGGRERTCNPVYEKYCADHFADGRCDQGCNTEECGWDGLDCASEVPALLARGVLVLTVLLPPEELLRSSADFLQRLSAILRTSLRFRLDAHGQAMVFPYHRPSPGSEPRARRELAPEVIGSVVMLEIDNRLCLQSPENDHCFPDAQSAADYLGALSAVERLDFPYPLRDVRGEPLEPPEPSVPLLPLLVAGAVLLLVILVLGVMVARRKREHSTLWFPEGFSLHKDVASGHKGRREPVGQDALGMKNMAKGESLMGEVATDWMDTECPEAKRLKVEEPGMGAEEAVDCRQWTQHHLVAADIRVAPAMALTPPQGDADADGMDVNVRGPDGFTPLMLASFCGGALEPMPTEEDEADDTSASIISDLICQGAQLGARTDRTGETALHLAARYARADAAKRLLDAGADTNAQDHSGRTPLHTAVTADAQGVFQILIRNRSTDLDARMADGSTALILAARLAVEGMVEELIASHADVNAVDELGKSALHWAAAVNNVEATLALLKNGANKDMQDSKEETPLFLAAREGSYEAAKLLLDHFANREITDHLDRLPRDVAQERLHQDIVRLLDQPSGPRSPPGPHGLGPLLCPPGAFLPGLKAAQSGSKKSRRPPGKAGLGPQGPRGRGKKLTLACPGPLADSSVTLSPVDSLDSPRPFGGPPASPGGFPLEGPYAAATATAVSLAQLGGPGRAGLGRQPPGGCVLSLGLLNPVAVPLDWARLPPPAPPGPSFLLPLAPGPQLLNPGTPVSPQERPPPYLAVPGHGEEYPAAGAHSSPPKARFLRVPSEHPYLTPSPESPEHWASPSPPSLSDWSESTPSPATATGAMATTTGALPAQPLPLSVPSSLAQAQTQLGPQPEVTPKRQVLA
Test [10] is described as follows: probe aEGFR binding to arrayed compounds – biochemical, biotinylated probe, 635/667 nm fluorescence, primary screen (AID 1097).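 Note: probe is a biotinylated anti-EGFR antibody binding compounds printed on slides; score combines fluorescence near 667 nm and signal to noise of each spot.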 The note with it: small-molecule microarray, higher = more signal.
The test system of test [11] is Plasmodium falciparum Sir2 (PF13_0152, Sir2A). Nature of the test: Plasmodium falciparum Sir2A binding compounds – biochemical, small-molecule microarray, 635 nm fluorescence, primary screen (AID 1098).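 Note: score merges spot fluorescence intensity with its signal-to-noise ratio.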 The note with it: fluorescence 635 nm, higher = more signal.
Test [12] in a line: probe aDKK1 binding to arrayed compounds – biochemical, biotinylated probe, 635/667 nm fluorescence, primary screen (AID 1099).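 Note: score merges 667nm spot fluorescence with signal to noise across triplicate slides; reference of the scale not given here.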 Conditions: small-molecule microarray, higher = more signal.
The nature of test [13]: probe aCHRDL2 binding to arrayed compounds – biochemical, biotinylated probe, 635/667 nm fluorescence, primary screen (AID 1100). Conditions: small-molecule microarray, higher = more signal.
Test [14] can be described thus: change in splice reporter luminescence, either direction, cell-based, HEK293, spliceosome inhibition project, primary screen (AID 1101).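 Note: HEK293 cells carrying a splicing-competent luciferase reporter gene; test concentration not given here.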 Conditions: HEK293 splicing luciferase reporter, 24 h, higher = more signal, called active from +8 up or from −8 down.
In test [15] the target is Fibroblast growth factor 10 (Homo sapiens) (UniProt O15520). Nature of the test: compounds binding fibroblast growth factor 10 – biochemical, small-molecule microarray, 635 nm fluorescence, primary screen (AID 1102). The note with it: FGF10 binding, fluorescence 635 nm, higher = more signal.
Sequence of Fibroblast growth factor 10 (Homo sapiens) (O15520 whole entry, looked up): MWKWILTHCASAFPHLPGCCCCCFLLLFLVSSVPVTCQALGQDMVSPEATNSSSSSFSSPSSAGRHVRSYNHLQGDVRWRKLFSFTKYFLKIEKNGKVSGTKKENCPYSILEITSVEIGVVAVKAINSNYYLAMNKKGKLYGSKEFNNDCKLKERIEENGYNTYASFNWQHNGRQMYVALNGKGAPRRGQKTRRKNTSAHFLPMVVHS
Test [16] deals with glycogen synthase kinase-3 (GSK3A per assay name; protocol says GSK3B). The test can be described thus: compounds binding glycogen synthase kinase-3 – biochemical, small-molecule microarray, 635 nm fluorescence, GSK3A, primary screen (AID 1103). Note: the record names both GSK3A and GSK3B. Conditions: fluorescence 635 nm, higher = more signal.
Test [17] deals with Epidermal growth factor receptor (Homo sapiens) (UniProt P00533). Nature of the test: compounds binding epidermal growth factor receptor – biochemical, small-molecule microarray, 635 nm fluorescence, primary screen (AID 1104).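 Note: score merges 667 nm emission intensity with spot signal to noise over triplicate slides.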 Conditions: EGFR binding, higher = more signal.
Sequence of Epidermal growth factor receptor (Homo sapiens) (P00533 whole entry, looked up): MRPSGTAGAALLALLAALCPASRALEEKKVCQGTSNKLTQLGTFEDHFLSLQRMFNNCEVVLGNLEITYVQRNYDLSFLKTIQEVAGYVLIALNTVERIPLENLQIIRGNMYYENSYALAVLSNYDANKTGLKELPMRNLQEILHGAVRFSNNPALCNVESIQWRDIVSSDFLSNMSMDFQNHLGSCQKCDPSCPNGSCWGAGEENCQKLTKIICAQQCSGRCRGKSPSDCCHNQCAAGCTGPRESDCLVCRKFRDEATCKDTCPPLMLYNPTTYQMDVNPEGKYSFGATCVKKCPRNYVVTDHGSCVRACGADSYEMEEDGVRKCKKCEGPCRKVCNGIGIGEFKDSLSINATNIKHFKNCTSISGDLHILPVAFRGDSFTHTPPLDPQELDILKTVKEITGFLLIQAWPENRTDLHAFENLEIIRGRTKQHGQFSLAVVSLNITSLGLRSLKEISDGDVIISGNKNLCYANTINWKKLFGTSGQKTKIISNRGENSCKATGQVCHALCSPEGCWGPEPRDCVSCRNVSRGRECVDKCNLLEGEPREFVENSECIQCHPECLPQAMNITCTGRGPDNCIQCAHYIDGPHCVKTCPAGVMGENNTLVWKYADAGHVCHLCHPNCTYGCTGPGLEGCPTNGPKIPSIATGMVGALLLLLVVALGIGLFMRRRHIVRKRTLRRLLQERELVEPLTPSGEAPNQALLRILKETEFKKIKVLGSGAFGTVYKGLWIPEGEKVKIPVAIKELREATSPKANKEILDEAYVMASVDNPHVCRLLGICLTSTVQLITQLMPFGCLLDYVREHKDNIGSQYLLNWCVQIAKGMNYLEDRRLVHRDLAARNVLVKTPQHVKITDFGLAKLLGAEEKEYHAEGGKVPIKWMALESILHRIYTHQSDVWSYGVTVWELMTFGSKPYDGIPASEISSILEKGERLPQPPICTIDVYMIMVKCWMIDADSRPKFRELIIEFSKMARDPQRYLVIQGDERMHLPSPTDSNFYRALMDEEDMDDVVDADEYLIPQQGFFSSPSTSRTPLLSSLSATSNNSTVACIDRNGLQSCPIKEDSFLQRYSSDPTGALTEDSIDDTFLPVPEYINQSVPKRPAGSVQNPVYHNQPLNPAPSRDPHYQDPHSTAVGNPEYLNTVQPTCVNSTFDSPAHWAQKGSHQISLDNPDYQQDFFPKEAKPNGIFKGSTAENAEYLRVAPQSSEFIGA
The target in test [18] is Follistatin-related protein 3 (Homo sapiens) (UniProt O95633). The test can be described thus: compounds binding follistatin-related protein 3 – biochemical, small-molecule microarray, 635 nm fluorescence, primary screen (AID 1105).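 Note: score merges emission near 667 nm and signal to noise per printed spot across three slides.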 The note with it: FSTL3 binding, higher = more signal.
Sequence of Follistatin-related protein 3 (Homo sapiens) (O95633 whole entry, looked up): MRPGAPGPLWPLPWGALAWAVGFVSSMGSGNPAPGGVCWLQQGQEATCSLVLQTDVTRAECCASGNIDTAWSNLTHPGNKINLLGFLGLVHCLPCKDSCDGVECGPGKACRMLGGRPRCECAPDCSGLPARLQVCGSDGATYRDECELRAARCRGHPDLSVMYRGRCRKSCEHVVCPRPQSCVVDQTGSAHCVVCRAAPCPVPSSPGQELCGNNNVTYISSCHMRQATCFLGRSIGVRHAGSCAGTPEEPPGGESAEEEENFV
In test [19] the target is Dickkopf-related protein 1 (Homo sapiens) (UniProt O94907). The test can be described thus: small molecules binding DKK1 protein – biochemical, small-molecule microarray, 635 nm fluorescence scan, primary screen (AID 1106).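 Note: score merges emission near 667 nm with signal to noise over three replicate slides.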 The note with it: higher = more signal.
Sequence of Dickkopf-related protein 1 (Homo sapiens) (O94907 whole entry, looked up): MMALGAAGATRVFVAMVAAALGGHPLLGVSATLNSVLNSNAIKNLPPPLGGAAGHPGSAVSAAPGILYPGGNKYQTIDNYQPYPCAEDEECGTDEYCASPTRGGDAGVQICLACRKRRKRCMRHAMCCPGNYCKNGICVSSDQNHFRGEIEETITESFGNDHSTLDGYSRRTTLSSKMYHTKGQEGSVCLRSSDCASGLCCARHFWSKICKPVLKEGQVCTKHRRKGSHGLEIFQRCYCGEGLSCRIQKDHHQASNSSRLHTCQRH
For test [20], the system named is Inhibin beta A chain (activin A). Nature of the test: small molecules binding activin A – biochemical, small-molecule microarray, 635 nm fluorescence scan, primary screen (AID 1107).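 Note: mouse activin A protein probed at 4.33 µg/mL on printed slides; score merges bound-protein fluorescence near 667 nm with spot signal-to-noise.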 Conditions: INHBA, higher = more signal.

The source made the active and inactive calls.

In the case of `COc1ccc([Si](C)(C)[C@@H]2[C@@H](CC(=O)N3CCC[C@H]3CO)O[C@]3(C(=O)N(Cc4cccc(N5C(=O)COc6ccccc65)c4)c4ccccc43)[C@H]2C)cc1`, the composite z-score in test [1] is 1.57; in test [5], 1.77; in [7], -0.0198; in test [8], 0.942; in test [9], 0.757; in test [10], -0.165. Further, the composite z-score was 0.911 in test [11]; -0.0948 in [12]; 0.157 in test [13]; 0.723 in test [15]; 0.746 in test [16]; 0.447 in test [17]. For the same molecule, the composite z-score in test [18] was found to be 0.579; in test [19] it was 0.173; in test [20] it was 0.615. For the same molecule, the z-score was -2.24 (inactive) in [2]; -0.185 (inactive) in [3]; -0.278 (inactive) in test [4]; 0.222 (inactive) in test [6]; -1.06 (inactive) in test [14].
Turning to `Cc1ccc(N2C(=O)c3ccccc3[C@@H](C(=O)NCCCN(C)C)[C@@H]2c2ccc(CO)cc2)nc1`, the composite z-score in [1] was 0.0027; in test [5], -0.732; in [7], 0.186; in test [8], -0.572; in [9], -0.916; in [10] it was 0.576. The composite z-score in [11] was 0.451; in [12], 1.51; in test [13] it was 0.824; in test [15], -0.514; in test [16], -0.298; in [17] it was 0.239. The composite z-score in [18] was 0.102; in test [19], -0.06; in test [20] it was -0.153. Further, the z-score in test [2] is -0.292 (inactive); in [3], -0.636 (inactive); in [4] it was -0.81 (inactive); in test [6] it was 0.213 (inactive); in [14] it was -0.556 (inactive).
In the case of `C[N+](C)(C)CCCC[C@@H]1NC(=O)[C@@H]2C[C@H](C(=O)NCCCCCCN)[C@H](c3cccc(OCCO)c3)N2C1=O`, the composite z-score in test [1] turned out to be 1.45; in test [5], 2.44; in [7], 1.26; in [8], 0.47; in test [9] it was 0.748; in [10], 0.617. Further, the composite z-score in test [11] came out at 1.16; in test [12], 1.85; in test [13], 1.14; in test [15], 0.766; in [16] it was 1.29; in test [17], 0.132. The composite z-score in test [18] amounted to 0.776; in test [19] it was 0.695; in [20], 1.4. The z-score was -0.344 (inactive) in [2]; -4.23 (inactive) in test [3]; -0.244 (inactive) in test [4]; 0.0037 (inactive) in test [6]; -0.111 (inactive) in test [14].
For the molecule `C=CCC(OC(C)=O)[C@@H]1[C@@H](N(Cc2cccc3ccccc23)C(=O)Cc2ccc(OC)cc2)c2cc(OCCCO)ccc2N1C(=O)c1ccc(-c2ccccc2)cc1` (stereo not given in full), the composite z-score is 0.328 in test [1]; 1.1 in test [5]; -0.206 in [7]; -0.424 in test [8]; 0.0523 in test [9]; -0.19 in test [10]. Also, the composite z-score in test [11] was -0.203; in [12] it was 0.0699; in test [13], 0.44; in test [15] it was -0.249; in [16], -0.179; in test [17], 0.347. The figures for the composite z-score in [18], in test [19] and in test [20] were -0.0555, -0.324 and 1.43, respectively. The z-score in test [2] is 0.0338 (inactive); in test [3], 0.402 (inactive); in test [4], -0.962 (inactive); in [6], -0.373 (inactive); in test [14], -0.279 (inactive).
In the case of `COC(=O)C/C=C/C[C@]1(O)C(=O)N(C)c2ccccc21`, the composite z-score in test [1] is 0.756; in test [5], 0.423; in test [7], -0.186; in test [8], 0.739; in test [9] it was 0.434; in test [10], -0.0805. In addition, the composite z-score was -0.262 in test [11]; -0.299 in test [12]; -0.802 in test [13]; 0.791 in test [15]; 0.605 in test [16]; 0.784 in test [17]. Besides, the figures for the composite z-score in test [18], in [19] and in test [20] were 0.616, 0.949 and 0.587, respectively. Moreover, the z-score in [2] was -1.73 (inactive); in [3], -1.35 (inactive); in test [4], -1.02 (inactive); in [6], 1.48 (inactive); in test [14], -1.38 (inactive).
